From PubChem BioAssay (EPA / NIEHS)
Records with an inconclusive call do not appear. Active and inactive are the calls of the source. Rule for the calls, unless noted: active = hit-call score of the fitted dose curve at least 0.9, where 1 is the maximum; inactive = score below 0.9.

Tests used:
[1] = target: Paired box protein Pax-6 (Homo sapiens) (UniProt P26367); assay: ATG_Pax6_CIS: Attagene CIS-FACTORIAL HepG2 Assay for human Paired Box 6 (PAX6) (AID 2282956); details: HepG2 CIS-FACTORIAL PAX6 reporter transcription, RNA readout; actives raise or lower the signal
Chain of Paired box protein Pax-6 (Homo sapiens) (P26367 whole entry, looked up): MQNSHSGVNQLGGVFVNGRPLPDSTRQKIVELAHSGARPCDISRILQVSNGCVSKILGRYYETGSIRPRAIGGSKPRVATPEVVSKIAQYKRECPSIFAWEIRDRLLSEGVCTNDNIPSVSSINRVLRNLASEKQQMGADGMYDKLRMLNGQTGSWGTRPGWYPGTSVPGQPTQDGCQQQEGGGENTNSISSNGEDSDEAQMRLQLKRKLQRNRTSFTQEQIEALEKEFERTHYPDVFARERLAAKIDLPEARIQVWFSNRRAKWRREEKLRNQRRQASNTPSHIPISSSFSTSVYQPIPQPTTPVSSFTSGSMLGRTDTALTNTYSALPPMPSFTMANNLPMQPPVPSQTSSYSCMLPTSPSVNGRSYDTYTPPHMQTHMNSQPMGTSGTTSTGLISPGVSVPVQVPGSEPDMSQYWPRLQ
Method in brief: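 Fluorescent RT-PCR products separated by capillary electrophoresis report PAX6-linked promoter mRNA in HepG2 cells 24 h post-dose. Curves fitted bidirectionally, DMSO as negative control.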

[2] = ATG_PXRE_CIS: Attagene CIS-FACTORIAL HepG2 Assay for human Pregnane X Receptor Element (PXRE) (AID 2282957); details: HepG2 Attagene CIS-FACTORIAL PXRE reporter, mRNA; actives raise or lower the signal
Method in brief: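 Read-out: fluorescence of reporter-specific RT-PCR products resolved by capillary electrophoresis, fitted bidirectionally relative to DMSO. Human HepG2 liver cells carried transfected cis-promoter reporter units and were exposed to chemicals for 24 h.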

[3] = ATG_PPRE_CIS: Attagene CIS-FACTORIAL HepG2 Assay for human Peroxisome Proliferator-activated Response Element (PPRE) (AID 2282958); details: HepG2 PPRE cis-element reporter, Attagene transcription factor profiling; actives raise or lower the signal
Method in brief: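 DMSO served as negative control and baseline for bidirectional curve fitting. Signal came from PPRE-regulated reporter mRNA in HepG2 cells, measured 24 h post-dosing by RT-PCR, 6-FAM primer extension and capillary electrophoresis.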

[4] = ATG_RORE_CIS: Attagene CIS-FACTORIAL HepG2 Assay for human RAR-related Orphan Receptor Element (RORE) (AID 2282959); details: HepG2 Attagene cis-factorial RORE reporter, mRNA; actives raise or lower the signal
Method in brief: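 Transfect HepG2 with MRTUs; treat 24 h; extract RNA; RT with oligo(dT); PCR with reporter-specific primers; 6-FAM primer extension; HpaI digest 2 h at 37 C; capillary electrophoresis. Fit vs DMSO, bidirectional.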

[5] = ATG_Sox_CIS: Attagene CIS-FACTORIAL HepG2 Assay for human SRY-box transcription factor (SOX) (AID 2282960); details: HepG2 Attagene cis-factorial SOX reporter, mRNA; actives raise or lower the signal
Method in brief: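 Fluorescence-labelled cDNA fragments from reporter transcripts, sized by CE, give the signal. Cells: HepG2, transiently transfected with cis-regulated reporter units. Exposure 24 h; DMSO negative control; bidirectional curve fitting.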

[6] = target: Transcription factor Sp1 (Homo sapiens) (UniProt P08047); assay: ATG_Sp1_CIS: Attagene CIS-FACTORIAL HepG2 Assay for human Specificity Protein 1 (Sp1) (AID 2282961); details: HepG2 Sp1 cis-reporter transcription, actives raise or lower the signal
Chain of Transcription factor Sp1 (Homo sapiens) (P08047 whole entry, looked up): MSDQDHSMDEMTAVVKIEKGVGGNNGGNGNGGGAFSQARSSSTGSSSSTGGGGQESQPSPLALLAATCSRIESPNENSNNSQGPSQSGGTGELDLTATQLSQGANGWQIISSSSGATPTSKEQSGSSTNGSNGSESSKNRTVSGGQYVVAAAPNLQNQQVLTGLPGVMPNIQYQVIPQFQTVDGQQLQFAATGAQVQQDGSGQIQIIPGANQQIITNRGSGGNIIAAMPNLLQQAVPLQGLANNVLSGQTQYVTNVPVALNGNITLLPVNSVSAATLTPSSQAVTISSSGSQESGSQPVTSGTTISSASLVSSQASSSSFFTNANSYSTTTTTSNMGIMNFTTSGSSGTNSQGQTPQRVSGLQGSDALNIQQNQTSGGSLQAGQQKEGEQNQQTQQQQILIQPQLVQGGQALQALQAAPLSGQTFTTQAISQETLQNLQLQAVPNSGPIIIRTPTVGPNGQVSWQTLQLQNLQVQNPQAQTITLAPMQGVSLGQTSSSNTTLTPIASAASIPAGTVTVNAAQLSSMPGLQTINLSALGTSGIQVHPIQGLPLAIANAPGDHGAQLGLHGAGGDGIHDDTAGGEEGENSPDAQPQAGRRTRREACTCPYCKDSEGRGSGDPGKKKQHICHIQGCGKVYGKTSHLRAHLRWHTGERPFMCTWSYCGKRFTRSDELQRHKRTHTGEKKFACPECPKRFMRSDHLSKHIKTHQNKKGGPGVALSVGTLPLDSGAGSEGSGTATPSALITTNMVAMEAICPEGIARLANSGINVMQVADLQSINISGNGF
Method in brief: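 Chemicals are dosed onto HepG2 cells transfected with multiple cis-promoter reporter constructs, and after 24 h reporter RNA is reverse-transcribed, PCR-amplified and resolved by capillary electrophoresis for fluorescence quantitation; activity is scored up or down against DMSO.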

[7] = ATG_SREBP_CIS: Attagene CIS-FACTORIAL HepG2 Assay for human Sterol Regulatory Element Binding (SREBP) (AID 2282962); details: HepG2 Attagene cis-factorial SREBP reporter, mRNA; actives raise or lower the signal
Method in brief: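 Endogenous factor activity is measured in HepG2 through multiplexed reporter units under cis-element control. Following a 24 h incubation, reporter transcripts are reverse-transcribed, PCR-amplified and sized by capillary electrophoresis; activity is fitted in both directions relative to DMSO.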

[8] = target: Signal transducer and activator of transcription 3 (Homo sapiens) (UniProt P40763); assay: ATG_STAT3_CIS: Attagene CIS-FACTORIAL HepG2 Assay for human Signal Transducer and Activator of Transcription 3 (STAT3) (AID 2282963); details: HepG2, Attagene cis-factorial STAT3 reporter transcription; actives raise or lower the signal
Chain of Signal transducer and activator of transcription 3 (Homo sapiens) (P40763 whole entry, looked up): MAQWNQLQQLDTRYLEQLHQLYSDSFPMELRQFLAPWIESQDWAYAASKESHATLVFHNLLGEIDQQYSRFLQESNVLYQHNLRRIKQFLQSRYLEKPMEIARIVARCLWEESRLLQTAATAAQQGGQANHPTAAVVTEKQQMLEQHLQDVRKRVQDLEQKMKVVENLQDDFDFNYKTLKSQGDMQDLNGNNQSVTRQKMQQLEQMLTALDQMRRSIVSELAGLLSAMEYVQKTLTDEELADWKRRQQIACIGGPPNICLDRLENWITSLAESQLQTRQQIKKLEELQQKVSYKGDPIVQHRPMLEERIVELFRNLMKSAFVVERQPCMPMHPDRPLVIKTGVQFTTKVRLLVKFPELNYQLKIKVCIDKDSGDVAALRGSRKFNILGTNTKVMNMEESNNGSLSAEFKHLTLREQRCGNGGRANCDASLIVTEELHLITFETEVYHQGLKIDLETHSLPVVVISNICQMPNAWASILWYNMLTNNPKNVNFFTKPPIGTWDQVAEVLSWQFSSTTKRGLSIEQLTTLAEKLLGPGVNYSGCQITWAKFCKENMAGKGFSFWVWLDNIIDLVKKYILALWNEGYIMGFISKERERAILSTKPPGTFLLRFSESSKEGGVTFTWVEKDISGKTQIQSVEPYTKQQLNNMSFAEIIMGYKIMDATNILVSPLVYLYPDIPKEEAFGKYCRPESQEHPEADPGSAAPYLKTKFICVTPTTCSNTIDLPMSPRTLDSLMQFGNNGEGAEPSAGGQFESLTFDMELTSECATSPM
Method in brief: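 Uses human liver HepG2 transiently carrying cis-regulated reporter transcription units. Following 24 h dosing, reporter mRNA induction was detected by RT-PCR and capillary electrophoresis, analysed bidirectionally versus DMSO.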

[9] = ATG_TCF_b_cat_CIS: Attagene CIS-FACTORIAL HepG2 Assay for human T-Cell-Factor with beta-catenin (TCF/b-cat) (AID 2282965); details: HepG2 TCF/beta-catenin cis-reporter transcription, actives raise or lower the signal
Method in brief: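 Using capillary electrophoresis as the read-out, labelled reporter cDNA fragments from transiently transfected HepG2 were sized and quantified. Exposure lasted 24 hours; activity in either direction was referenced to DMSO.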

[10] = ATG_TAL_CIS: Attagene CIS-FACTORIAL HepG2 Assay for human TAL Basal Promoter (AID 2282966); details: HepG2 Attagene cis-factorial TAL promoter reporter; actives raise or lower the signal;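 note: background control endpoint measuring basal TAL promoter reporter mRNA not a specific factor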
Method in brief: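 HepG2, transient MRTU transfection, 24 h compound exposure; RNA → oligo(dT) RT → PCR → 6-FAM primer extension → HpaI digest → CE fluorescence. Bidirectional curve fit vs DMSO. Background-control readout.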

[11] = ATG_TGFb_CIS: Attagene CIS-FACTORIAL HepG2 Assay for human Transforming Growth Factor (TGF) (AID 2282967); details: HepG2 Attagene CIS TGFb reporter, mRNA transcription; actives raise or lower the signal
Method in brief: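 After a 24-hour incubation with compound, transfected HepG2 cells were lysed for RNA; reporter cDNA was amplified, fluorescently end-labeled and separated by CE. DMSO served as baseline for bidirectional fits.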

[12] = target: X-box-binding protein 1 (Homo sapiens) (UniProt P17861); assay: ATG_Xbp1_CIS: Attagene CIS-FACTORIAL HepG2 Assay for human X-box Binding Protein 1 (XBP1) (AID 2282972); details: HepG2 XBP1 cis-element reporter, Attagene multiplex; actives raise or lower the signal
Chain of X-box-binding protein 1 (Homo sapiens) (P17861 whole entry, looked up): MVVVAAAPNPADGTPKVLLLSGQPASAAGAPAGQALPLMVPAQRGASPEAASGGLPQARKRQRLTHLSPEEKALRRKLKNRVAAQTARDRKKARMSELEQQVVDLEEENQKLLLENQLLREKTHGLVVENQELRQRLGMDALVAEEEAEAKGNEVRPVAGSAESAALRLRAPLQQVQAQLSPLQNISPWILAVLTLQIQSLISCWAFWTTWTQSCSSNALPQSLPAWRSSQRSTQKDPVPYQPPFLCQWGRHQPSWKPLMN
Method in brief: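 Multiplexed cis-reporter readout in transfected HepG2 liver cells. Exposure lasted 24 hours. Activity in either direction was fitted against DMSO as negative control and baseline.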

[13] = ATG_M_19_TRANS: Attagene TRANS-FACTORIAL HepG2 Assay for M19 Transcription Factor (Internal Marker) (AID 2282974; active = hit-call score of the fitted dose curve at least 0.9, where 1 is the maximum); details: HepG2 Attagene TRANS-FACTORIAL M19 internal marker reporter
Method in brief: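 Multiplexed TRANS format: HepG2 liver cells bearing transient GAL4-UAS reporter units, chemical treatment 24 h, reporter transcripts quantified by RT-PCR plus capillary electrophoresis. DMSO defines baseline.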

[14] = ATG_VDRE_CIS: Attagene CIS-FACTORIAL HepG2 Assay for human Vitamin D Receptor Element (VDRE) (AID 2282968); details: HepG2 VDRE cis-reporter transcription, actives raise or lower the signal
Method in brief: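 Transfected HepG2 reporter cells, chemical treatment 24 h. RNA isolated, cDNA amplified with reporter-specific primers, products analysed by capillary electrophoresis. Endpoint fitted in both directions versus DMSO.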

[15] = target: Glucocorticoid receptor (Homo sapiens) (UniProt P04150); assay: ATG_GR_TRANS: Attagene TRANS-FACTORIAL HepG2 Assay for human Glucocorticoid Receptor (GR) (AID 2282978; active = hit-call score of the fitted dose curve at least 0.9, where 1 is the maximum;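 note: activators score as hits since higher reporter transcript over DMSO is fitted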); details: HepG2 Attagene TRANS GR reporter, mRNA transcription
Chain of Glucocorticoid receptor (Homo sapiens) (P04150 whole entry, looked up, the tested form may be a part): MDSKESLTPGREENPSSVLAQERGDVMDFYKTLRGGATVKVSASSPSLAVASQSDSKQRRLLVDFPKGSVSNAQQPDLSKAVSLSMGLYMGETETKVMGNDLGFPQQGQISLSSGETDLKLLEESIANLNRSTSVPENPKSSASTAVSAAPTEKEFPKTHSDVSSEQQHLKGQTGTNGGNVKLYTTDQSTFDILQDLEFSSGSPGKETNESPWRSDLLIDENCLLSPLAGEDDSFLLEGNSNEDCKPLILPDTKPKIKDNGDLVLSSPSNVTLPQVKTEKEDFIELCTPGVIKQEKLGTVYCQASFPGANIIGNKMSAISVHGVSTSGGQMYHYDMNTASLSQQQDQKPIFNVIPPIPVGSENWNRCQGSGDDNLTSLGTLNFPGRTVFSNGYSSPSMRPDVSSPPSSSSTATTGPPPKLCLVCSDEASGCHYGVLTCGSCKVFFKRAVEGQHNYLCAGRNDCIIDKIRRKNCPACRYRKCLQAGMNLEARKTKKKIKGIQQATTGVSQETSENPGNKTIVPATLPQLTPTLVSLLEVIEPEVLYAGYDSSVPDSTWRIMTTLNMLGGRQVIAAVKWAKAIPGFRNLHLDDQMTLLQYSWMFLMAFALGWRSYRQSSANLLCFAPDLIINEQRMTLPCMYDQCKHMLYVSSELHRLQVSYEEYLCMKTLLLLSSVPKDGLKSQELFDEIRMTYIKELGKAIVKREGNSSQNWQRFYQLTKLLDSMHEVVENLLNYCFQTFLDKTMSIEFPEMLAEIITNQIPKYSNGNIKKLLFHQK
Method in brief: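 Transiently transfected HepG2 cells express chimeric NR-GAL4 proteins acting on GAL4-UAS reporter units. Compounds are applied for 24 h. mRNA induction over DMSO is measured by capillary electrophoresis.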

[16] = ATG_TA_CIS: Attagene CIS-FACTORIAL HepG2 Assay for human TA Basal Promoter (AID 2282964); details: HepG2 Attagene CIS-factorial TA basal promoter reporter; actives raise or lower the signal
Method in brief: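 Transient MRTU transfection of HepG2 preceded 24 h compound exposure. Reporter mRNA levels were then read by RT-PCR with capillary electrophoresis, and this background-control endpoint was fitted bidirectionally to DMSO.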

[17] = ATG_GAL4_TRANS: Attagene TRANS-FACTORIAL HepG2 Assay for GAL4 (Internal Marker) (AID 2282976; active = hit-call score of the fitted dose curve at least 0.9, where 1 is the maximum); details: HepG2 Attagene TRANS GAL4 internal marker reporter
Method in brief: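 RT-PCR/capillary electrophoresis readout of reporter mRNA. HepG2, transient MRTU transfection (GAL4-UAS reporters), 24 h compound exposure. Background-control endpoint, positive direction vs DMSO baseline.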

[18] = target: Nuclear receptor subfamily 1 group I member 3 (Homo sapiens) (UniProt Q14994); assay: ATG_CAR_TRANS: Attagene TRANS-FACTORIAL HepG2 Assay for human Constitutive Androstane Receptor (CAR) (AID 2282969; active = hit-call score of the fitted dose curve at least 0.9, where 1 is the maximum;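 note: activators raise reporter mRNA above DMSO so AC50 marks induction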); details: HepG2 Attagene TRANS-FACTORIAL CAR reporter
Chain of Nuclear receptor subfamily 1 group I member 3 (Homo sapiens) (Q14994 whole entry, looked up, the tested form may be a part): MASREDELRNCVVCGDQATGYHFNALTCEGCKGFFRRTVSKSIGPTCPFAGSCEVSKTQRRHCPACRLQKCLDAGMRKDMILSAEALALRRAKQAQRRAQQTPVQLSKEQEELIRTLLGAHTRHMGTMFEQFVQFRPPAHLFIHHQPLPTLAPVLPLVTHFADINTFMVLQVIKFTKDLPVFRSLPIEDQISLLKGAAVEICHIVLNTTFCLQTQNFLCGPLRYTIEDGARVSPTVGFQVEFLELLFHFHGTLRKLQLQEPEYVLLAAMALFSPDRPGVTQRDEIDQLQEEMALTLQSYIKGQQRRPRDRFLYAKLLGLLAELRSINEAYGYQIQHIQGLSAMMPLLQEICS
Method in brief: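 Steps: transient transfection of HepG2 with multiple GAL4-UAS reporter units; 24 h compound incubation; RNA isolation, RT-PCR, 6-FAM primer extension, HpaI digest; capillary electrophoresis. Gain-of-signal relative to DMSO negative control.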

[19] = target: Steroid hormone receptor ERR1 (Homo sapiens) (UniProt P11474); assay: ATG_ERRa_TRANS: Attagene TRANS-FACTORIAL HepG2 Assay for human Estrogen-Related Receptor alpha (ERRa) (AID 2282971; active = hit-call score of the fitted dose curve at least 0.9, where 1 is the maximum); details: HepG2 Attagene TRANS reporter, ERRa transactivation
Chain of Steroid hormone receptor ERR1 (Homo sapiens) (P11474 whole entry, looked up, the tested form may be a part): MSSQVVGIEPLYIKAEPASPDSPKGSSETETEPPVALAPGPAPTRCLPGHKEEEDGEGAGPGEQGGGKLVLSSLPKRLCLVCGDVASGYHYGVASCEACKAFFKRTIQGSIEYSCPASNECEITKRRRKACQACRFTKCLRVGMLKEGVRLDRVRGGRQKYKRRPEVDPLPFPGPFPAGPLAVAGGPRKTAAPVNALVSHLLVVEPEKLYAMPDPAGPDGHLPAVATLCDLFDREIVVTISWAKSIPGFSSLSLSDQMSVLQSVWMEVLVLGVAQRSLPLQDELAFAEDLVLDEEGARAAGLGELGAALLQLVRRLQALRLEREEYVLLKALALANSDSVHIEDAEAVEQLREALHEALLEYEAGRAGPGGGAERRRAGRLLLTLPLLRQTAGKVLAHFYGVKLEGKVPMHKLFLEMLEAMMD
Method in brief: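 Transfected HepG2, 24 h dosing, ERRa-Gal4 chimera driving GAL4-UAS reporter. Readout: reporter mRNA via RT-PCR plus capillary electrophoresis (fluorescence). Positive direction vs DMSO control.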

[20] = target: Estrogen-related receptor gamma (Homo sapiens) (UniProt P62508); assay: ATG_ERRg_TRANS: Attagene TRANS-FACTORIAL HepG2 Assay for human Estrogen-Related Receptor gamma (ERRg) (AID 2282977; active = hit-call score of the fitted dose curve at least 0.9, where 1 is the maximum;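 note: hits increase reporter signal over DMSO so potencies reflect activators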); details: HepG2 Attagene TRANS reporter, ERRg transactivation
Chain of Estrogen-related receptor gamma (Homo sapiens) (P62508 whole entry, looked up, the tested form may be a part): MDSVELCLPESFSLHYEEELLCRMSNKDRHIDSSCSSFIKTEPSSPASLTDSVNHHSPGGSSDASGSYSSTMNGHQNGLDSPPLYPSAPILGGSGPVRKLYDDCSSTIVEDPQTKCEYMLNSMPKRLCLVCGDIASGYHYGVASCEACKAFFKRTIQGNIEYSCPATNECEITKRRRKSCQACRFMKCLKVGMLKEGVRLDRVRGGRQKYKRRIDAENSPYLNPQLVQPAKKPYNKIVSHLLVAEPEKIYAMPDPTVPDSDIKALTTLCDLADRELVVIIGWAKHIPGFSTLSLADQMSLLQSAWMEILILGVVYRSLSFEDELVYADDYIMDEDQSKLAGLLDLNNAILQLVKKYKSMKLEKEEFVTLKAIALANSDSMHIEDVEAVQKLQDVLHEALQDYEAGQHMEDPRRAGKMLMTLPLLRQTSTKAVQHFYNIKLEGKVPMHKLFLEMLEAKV
Method in brief: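 Exogenous NR-Gal4 chimera activity was assessed in HepG2 cells bearing transfected GAL4-UAS reporters. After 24 h dosing, total RNA underwent RT-PCR, fluorescent primer extension and HpaI digestion before capillary electrophoresis, with gain of signal scored against DMSO.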

Measured: AC50

CCCCCCCCCC(=O)OC
inactive: [1] | [2] | [3] | [4] | [5] | [6] | [7] | [8] | [9] | [10] | [11] | [12] | [13]

CCCCC1CCC(O)CC1 (stereo not given)
inactive: [1] | [2] | [3] | [4] | [5] | [6] | [8] | [9] | [10] | [11] | [14] | [12] | [15]

CCCCSCCCC
inactive: [1] | [2] | [3] | [4] | [5] | [6] | [7] | [8] | [16] | [10] | [11] | [17]

CCc1ccc(O)c(OC)c1
inactive: [1] | [2] | [3] | [4] | [5] | [6] | [8] | [16] | [9] | [11] | [12] | [13]

C[Si]1(C)O[Si](C)(C)O[Si](C)(C)O1
inactive: [1] | [3] | [4] | [5] | [6] | [8] | [9] | [11] | [18] | [19] | [12] | [13] | [17] | [20]
active: [2] 32.5 µM

CCCCOC(=O)CCCCCCCC(=O)OCCCC
active: [9] 128 µM
inactive: [1] | [2] | [3] | [4] | [5] | [6] | [8] | [16] | [10] | [11] | [14] | [19] | [12] | [17] | [20]

CCCCC1(COC(=O)CCC(=O)O)C(=O)N(c2ccccc2)N(c2ccccc2)C1=O
active: [2] 19.5 µM
inactive: [1] | [3] | [4] | [5] | [7] | [8] | [16] | [9] | [10] | [11] | [14] | [12]

O=C(CC(=O)c1ccccc1)c1ccccc1
active: [1] 100 µM | [2] 25.3 µM | [3] 3.67 µM | [4] 26.7 µM | [5] 100 µM | [6] 94.3 µM | [7] 67.7 µM | [12] 45.1 µM
inactive: [8] | [16] | [9] | [11] | [14] | [15]

CC(=O)C(C)O (stereo not given)
inactive: [1] | [2] | [3] | [4] | [5] | [6] | [8] | [16] | [10] | [11] | [14] | [12] | [17]

C=Cc1ccc(C(C)(C)C)cc1
active: [2] 27.4 µM
inactive: [1] | [3] | [4] | [5] | [6] | [7] | [8] | [16] | [9] | [11] | [18] | [12] | [13] | [17]

CCc1ccc(O)cc1
inactive: [1] | [3] | [4] | [5] | [6] | [7] | [8] | [16] | [11] | [14] | [12] | [13] | [17] | [20] | [15]
active: [2] 32.3 µM

CS(C)=O
inactive: [1] | [2] | [3] | [4] | [5] | [6] | [7] | [8] | [9] | [10] | [11] | [12] | [13] | [15]

CN1C(=O)c2ccccc2C1=O
inactive: [1] | [2] | [3] | [4] | [5] | [6] | [7] | [8] | [16] | [10] | [11] | [14] | [19] | [20] | [15]

CCCCCC(C=O)=Cc1ccccc1
inactive: [1] | [4] | [5] | [6] | [8] | [16] | [9] | [10] | [11] | [12] | [13] | [17]
active: [2] 24.5 µM | [3] 26.5 µM
